Each structure is given as a SMILES string. “And” between values parts separate entries of the source, which are not always exact repeats. Identical values can stand only once. Inconclusive results are not listed. Where a structure was tested more than once in an assay, its records may differ in their call. The source made the active and inactive calls. Unless noted, calls come from the whole dose curve; as a rule, active = well fitted curve in the direction sought with a large enough effect in the repeat runs; inconclusive = weak or mixed curves; inactive = no such curve, though single readings can be large; an effect the other way counts as inactive or inconclusive.

Experiment [1] addresses Thyrotropin receptor (Homo sapiens) (UniProt P16473). In words: qHTS assay to identify small molecule agonists of the thyroid stimulating hormone receptor (TSHR) signaling pathway (AID 1224843; calls by dose curve; note: nearly all actives have a fitted effect of over 45% in size). Put shortly:
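TSHR-HEK293 cells in agonist mode, 30 min room-temperature step, then cAMP measured by competitive HTRF (cAMP-d2 with anti-cAMP cryptate) after 1 h at room temperature. Tested at 15 concentrations in triplicate.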

A short description of experiment [2]: qHTS assay to identify small molecule agonists of the hypoxia (HIF-1) signaling pathway - cell viability counter screen (AID 1224844; calls by dose curve; note: nearly all actives have a fitted effect of over 50% in size). Put shortly: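 Tox21 10K compounds were added to HRE-bla ME-180 cells (0.5% dialyzed FBS) and incubated 17 hrs at 37C; ATP-based CellTiter-Glo luminescence then reported cell viability in the same wells.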
The nature of experiment [3]: qHTS assay to identify small molecule agonists of H2AX (AID 1224845; active = well fitted activation curve with a large enough effect in the signal ratio in the repeat runs, not every such curve was filed as active; the % refers to the signal ratio). Put shortly:
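Wild-type CHO-K1 cells, plated overnight, exposed 3hr at 37C to 15 concentrations (0.76% DMSO final). Lysed, then HTRF anti-pH2AX (S139) cryptate and anti-H2AX-d2 antibodies, 24 hr room temperature; 665/620 nm emission read.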

A short description of experiment [4]: qHTS assay to identify small molecule agonists of H2AX - cell viability counter screen (AID 1224847; calls by dose curve; note: top concentration of the series differs between compounds; nearly all actives have a fitted effect of over 30% in size). An outline of the steps:
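Wild-type CHO-K1 cells (10% FBS medium) were plated overnight at 37C, exposed to compounds at 15 concentrations for 3 hr at 37C (0.76% DMSO final), and viability was read as CellTiter-Glo luminescence after 30 min at room temperature.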

Experiment [5] can be described thus: qHTS assay to identify small molecule antagonists of the estrogen related receptor (ERR) signaling pathway from Tox21 library (AID 1224848). Note: nearly all actives have a fitted effect of over 50% in size. An outline of the steps: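 ERR reporter cell line (from NTP) seeded 2,000 cells/well, rested 6 h at 37 C/5% CO2, then pin-dosed with compounds in DMSO. After 18 h at 37 C, ONE-Glo added; luminescence read after 30 min at room temperature.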

Experiment [6] can be described thus: qHTS assay to identify small molecule agonists of the estrogen related receptor (ERR) signaling pathway from Tox21 library (AID 1224849; calls by dose curve; note: nearly all actives have a fitted effect of over 15% in size). The following applies: ERR reporter cell line, ONE-Glo luciferase, 18 h. Put shortly:
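Agonist signal is luciferase luminescence from an ERR reporter cell line treated 18 h at 37 C with DMSO-dissolved compounds, read 30 min after ONE-Glo addition at room temperature.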

Experiment [7] can be described thus: qHTS RealTime-Glo MT Cell Viability Assay in HepG2 cells - 24 hour (AID 1224867). Note: nearly all actives have a fitted effect of over 50% in size. An outline of the steps:
(§1)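 Cells + NanoLuc/prosubstrate dispensed (600 cells/well) → 5 h at 37 C/5% CO2 → compounds in DMSO transferred → 40 h incubation at 37 C, luminescence read at 0, 8, 16, 24, 32, 40 h.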

Experiment [8] is described as follows: qHTS RealTime-Glo MT Cell Viability Assay in HEK293 cells - 32 hour (AID 1224868). Note: top concentration of the series differs between compounds; nearly all actives have a fitted effect of over 50% in size. Put shortly: (§2)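 Tox21 10K qHTS, HEK293, 600 cells/well, RealTime-Glo reagent co-dispensed with cells; 5 h preincubation, compound by pintool, 37 C, luminescence at 0–40 h.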
Experiment [9] in a line: A CellTox Green Cytotoxicity Assay to monitor cytotoxicity in HEK293 cells - 0 hour (AID 1224869). Note: nearly all actives have a fitted effect of over 50% in size. Note: potency is the fitted concentration of half-maximal effect. Put shortly: (§3)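 Cytotoxicity was tracked continuously in HEK293 cells by a DNA-binding dye excluded from viable cells. Compounds were transferred in DMSO 5 h after seeding; fluorescence was recorded at intervals up to 40 h.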
The nature of experiment [10]: qHTS RealTime-Glo MT Cell Viability Assay in HepG2 cells - 40 hour (AID 1224870). Note: nearly all actives have a fitted effect of over 50% in size. Put shortly: (§4)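 HepG2 cells (600/well) mixed with RealTime-Glo MT reagent, settled 5 h at 37 C/5% CO2 before compound addition. Nonlytic NanoLuc luminescence from viable-cell prosubstrate reduction read repeatedly during 40 h treatment at 37 C.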
Experiment [11] is described as follows: A CellTox Green Cytotoxicity Assay to monitor cytotoxicity in HEK293 cells - 40 hour (AID 1224871). Note: nearly all actives have a fitted effect of over 45% in size. Note: potency is the fitted concentration of half-maximal effect. An outline of the steps:
as §3

The nature of experiment [12]: qHTS RealTime-Glo MT Cell Viability Assay in HEK293 cells - 16 hour (AID 1224872). An outline of the steps:
as §2

Experiment [13] in a line: qHTS RealTime-Glo MT Cell Viability Assay in HepG2 cells - 8 hour (AID 1224873). Note: nearly all actives have a fitted effect of over 55% in size. Put shortly:
as §4

The nature of experiment [14]: qHTS RealTime-Glo MT Cell Viability Assay in HEK293 cells - 40 hour (AID 1224874). Note: nearly all actives have a fitted effect of over 50% in size. Note: potency is the fitted concentration of half-maximal effect. The following applies: RealTime-Glo luminescence; max response: stronger effect = lower value. An outline of the steps: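 Nonlytic bioluminescent viability monitoring. HEK293 at 600 cells/well with reagent; 5 h settle; compound transfer by pintool; plates held at 37 C and read at set time points.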

Experiment [15] is described as follows: A CellTox Green Cytotoxicity Assay to monitor cytotoxicity in HEK293 cells - 24 hour (AID 1224875). Note: nearly all actives have a fitted effect of over 45% in size. An outline of the steps: as §3
A short description of experiment [16]: A CellTox Green Cytotoxicity Assay to monitor cytotoxicity in HepG2 cells - 16 hour (AID 1224876). Note: nearly all actives have a fitted effect of over 45% in size. Note: potency is the fitted concentration of half-maximal effect. Put shortly: (§5)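 Real-time, homogeneous cytotoxicity readout: dead-cell DNA staining by CellTox Green in HepG2 monolayers, fluorescence measured at timed intervals up to 40 h of continuous compound exposure.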
The nature of experiment [17]: qHTS RealTime-Glo MT Cell Viability Assay in HepG2 cells - 32 hour (AID 1224877). Note: nearly all actives have a fitted effect of over 55% in size. Put shortly:
as §1

Experiment [18] is described as follows: A CellTox Green Cytotoxicity Assay to monitor cytotoxicity in HepG2 cells - 24 hour (AID 1224878). Note: nearly all actives have a fitted effect of over 45% in size. Note: potency is the fitted concentration of half-maximal effect. Put shortly: as §5
Experiment [19] in a line: A CellTox Green Cytotoxicity Assay to monitor cytotoxicity in HepG2 cells - 40 hour (AID 1224879). Note: nearly all actives have a fitted effect of over 40% in size. Note: potency is the fitted concentration of half-maximal effect. Put shortly:
as §5

Experiment [20] is described as follows: qHTS assay to identify small molecule agonists of the hypoxia (HIF-1) signaling pathway (AID 1224846; active = well fitted activation curve with a large enough effect in the signal ratio in the repeat runs, not every such curve was filed as active; the % refers to the signal ratio). An outline of the steps: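 Steps: seed ME-180 HRE-bla cells (2,000/well, 0.5% dialyzed FBS); incubate 5 hrs at 37C; pin-transfer compounds or DMSO; incubate 17 hrs; add LiveBLAzer B/G substrate CCF4-AM; measure reporter activation by FRET.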
% is set by controls: 0 for no effect and ±100 for the full control effect.

Sequence of Thyrotropin receptor (Homo sapiens) (P16473 whole entry, looked up): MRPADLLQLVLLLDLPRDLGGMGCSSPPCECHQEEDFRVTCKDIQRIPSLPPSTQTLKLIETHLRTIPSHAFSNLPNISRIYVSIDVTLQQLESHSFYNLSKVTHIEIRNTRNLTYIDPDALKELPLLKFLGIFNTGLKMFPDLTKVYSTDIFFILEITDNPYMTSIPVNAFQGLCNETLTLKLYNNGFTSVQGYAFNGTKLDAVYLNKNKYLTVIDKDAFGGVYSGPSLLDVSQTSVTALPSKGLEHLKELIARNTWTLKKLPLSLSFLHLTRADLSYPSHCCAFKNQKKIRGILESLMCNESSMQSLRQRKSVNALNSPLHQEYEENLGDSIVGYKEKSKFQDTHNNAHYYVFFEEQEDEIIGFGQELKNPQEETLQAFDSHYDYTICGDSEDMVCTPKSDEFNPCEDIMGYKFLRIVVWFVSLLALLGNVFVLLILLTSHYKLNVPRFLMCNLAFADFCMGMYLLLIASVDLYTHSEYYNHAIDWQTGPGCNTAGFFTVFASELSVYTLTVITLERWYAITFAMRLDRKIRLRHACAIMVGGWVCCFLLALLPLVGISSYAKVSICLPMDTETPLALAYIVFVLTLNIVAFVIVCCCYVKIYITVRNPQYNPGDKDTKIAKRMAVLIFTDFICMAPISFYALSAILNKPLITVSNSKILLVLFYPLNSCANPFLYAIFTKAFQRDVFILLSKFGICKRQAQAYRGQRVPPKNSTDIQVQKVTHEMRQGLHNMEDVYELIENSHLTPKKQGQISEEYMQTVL

Take `CC(C)Cc1ccc(C(C)C(=O)O)cc1` (stereo unspecified): the Potency entry in experiment [1], in experiment [2], in experiment [3], in experiment [4], in experiment [5] and in experiment [8] was “inactive” throughout. The Potency entry in experiment [9], in experiment [11], in experiment [12], in [15], in [16] and in experiment [18] was “inactive” each time. The Potency entry in experiment [19] was “inactive”. Moreover, the activity change, positive = activation in experiment [6] (at 42.5 µM (top of the series)) is 3.45% (inactive); in experiment [6] (at 92.4 µM (top of the series)), -6.89% (inactive) and 1.38% (inactive). In addition, the compound was called inactive in [7], in [10], in experiment [13] and in experiment [17]. Also, the max response in experiment [14] was 5.92% (inactive) and 7.46% (inactive) and 3.63% (inactive).

On to `NC(N)=NC(N)=NCCc1ccccc1`, for which the Potency entry in experiment [1], in experiment [2], in experiment [3], in [8], in experiment [9] and in experiment [11] was “inactive” each time. Further, the Potency entry in experiment [12], in experiment [15], in [16], in [18] and in [19] was “inactive” in each case. For the same compound, the outcome in [20], in [7], in experiment [10], in [13] and in experiment [17] was inactive. In addition, the Potency in [14] was 6.16 µM (active).

In the case of `CC(=O)CCC(C)C`, the Potency entry in experiment [1], in experiment [2], in experiment [3], in experiment [4], in experiment [8] and in experiment [12] was “inactive” each time. Besides, the compound was called inactive in [20], in experiment [7], in experiment [10], in experiment [13] and in [17]. The Potency result is “inactive and 38.9 µM (active)” in experiment [9]; “inactive and 24.5 µM (active)” in experiment [11]; “inactive and 38.9 µM (active)” in [16]; “inactive and 38.9 µM (active)” in [18]; “inactive and 27.5 µM (active)” in experiment [19]. Moreover, in experiment [14], the max response is -1.02% (inactive) and 1.57% (inactive).

Take `CCCCOCCOCCOC(C)=O`: the Potency result in experiment [2], in [3], in [4], in experiment [5], in experiment [8] and in [9] was “inactive” in each case. The Potency entry in [11], in experiment [12], in [15], in experiment [16] and in [19] was “inactive” each time. Also, the call in experiment [20], in experiment [7], in experiment [10], in experiment [13] and in experiment [17] was inactive. In [6] (at 92.4 µM (top of the series)), the activity change, positive = activation was 0.387% (inactive) and 1.02% (inactive). For the same compound, the max response in experiment [14] was 7.04% (inactive) and 1.04% (inactive).

Turning to `CC(C)=CCC/C(C)=C/CO`, the Potency entry in [1], in [2], in experiment [3], in [8], in experiment [9] and in experiment [11] was “inactive” in each case. In addition, the Potency result in [12], in experiment [15] and in experiment [19] was “inactive” each time. Besides, the result in experiment [7], in [10], in [13] and in [17] was inactive. In addition, the max response in experiment [14] is 7.58% (inactive) and 13.8% (inactive) and -0.309% (inactive).

Values taken from PubChem BioAssay (Tox21).
